Measured values published in PubChem BioAssay (NCI).
About 83,000 compounds went through this panel and 20% of them were active in at least one assay; those are over-represented in the sample as a whole.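 96-well plates, one dose, 48 hours. Percent growth reported; active if below 10.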 Values without a mark were called inactive. Active and inactive are the calls of the source.

Key:
Experiment in all cases: NCI-60 one-dose screen, 48 h (100 = growth as untreated, 0 = no growth, -100 = all killed)
Conditions in all cases: 10 µM unless noted
SK-MEL-2 melanoma = system: SK-MEL-2 melanoma
EKVX NSCLC = system: EKVX NSCLC
SN12C renal = system: SN12C renal
UO-31 renal = system: UO-31 renal
TK-10 renal = system: TK-10 renal
ACHN renal = system: ACHN renal
A498 renal = system: A498 renal
CCRF-CEM leukemia = system: CCRF-CEM leukemia
MOLT-4 leukemia = system: MOLT-4 leukemia
SR leukemia = system: SR leukemia
RPMI-8226 leukemia = system: RPMI-8226 leukemia
OVCAR-8 ovarian = system: OVCAR-8 ovarian
OVCAR-5 ovarian = system: OVCAR-5 ovarian
OVCAR-4 ovarian = system: OVCAR-4 ovarian
SK-OV-3 ovarian = system: SK-OV-3 ovarian
IGROV1 ovarian = system: IGROV1 ovarian
OVCAR-3 ovarian = system: OVCAR-3 ovarian
HS 578T breast = system: HS 578T breast
NCI/ADR-RES ovarian = system: NCI/ADR-RES ovarian
T-47D breast = system: T-47D breast

Compound	growth (SK-MEL-2 melanoma)	growth (EKVX NSCLC)	growth (SN12C renal)	growth (UO-31 renal)	growth (TK-10 renal)	growth (ACHN renal)	growth (A498 renal)	growth (CCRF-CEM leukemia)	growth (MOLT-4 leukemia)	growth (SR leukemia)	growth (RPMI-8226 leukemia)	growth (OVCAR-8 ovarian)	growth (OVCAR-5 ovarian)	growth (OVCAR-4 ovarian)	growth (SK-OV-3 ovarian)	growth (IGROV1 ovarian)	growth (OVCAR-3 ovarian)	growth (HS 578T breast)	growth (NCI/ADR-RES ovarian)	growth (T-47D breast)
CCc1ccc(OCc2ccccc2C(=O)Nc2ccc3nc(C)cc(N)c3c2)cc1	-83.1% (active)	-56.2% (active)	-79.7% (active)	-98.5% (active)	-93.5% (active)	-100% (active)	-94.3% (active)	-53.4% (active)	-74.4% (active)	-61.2% (active)	-45.4% (active)	-60.7% (active)	-95.4% (active)	-84.3% (active)	-97% (active)	-71.5% (active)	-92.4% (active)	-42% (active)	-71.5% (active)	-60% (active)
CCCCC1=c2c([nH]c3ccc(OC)cc23)=NC2C=CC=NC12 (stereo not given)	110%	84.3%	88.5%	75%	115%	91.2%	94.9%	91.5%	69.5%	45%	56.8%	101%	106%	80.3%	113%	69.9%	114%	92.3%	96.6%	38.8%
COC(=O)c1ccc(NC(=O)CSc2nc(-c3ccc(F)cc3)nc3ccccc23)cc1	99.8%	91.4%	79.3%	82.3%	113%	97.4%	99.6%	85.7%	89%	78%	44.9%	82.2%	107%	-31.5% (active)	90.9%	90.9%	16.8%	82.8%	88%	67.7%
COc1ccc(/C(=N\O)c2cc(C)c(OC)c(C)c2)cc1O	37.6%	51.7%	39.4%	51.6%	72%	31.7%	6.79% (active)	7.8% (active)	13.8%	10.3%	12.7%	15.3%	46.7%	67%	51.2%	30.3%	10.1%	33.5%	28.6%	84.9%
COC(=O)/C=C1\SC(=Nc2ccc(C(F)(F)F)cc2)N(CCc2c[nH]c3ccccc23)C1=O	-54.1% (active)	-6.54% (active)	-65.1% (active)	-100% (active)	-33.7% (active)	-100% (active)	-48.5% (active)	3.88% (active)	-11.4% (active)	-13.7% (active)	-22.5% (active)	-9.92% (active)	-41.4% (active)	-33.2% (active)	10.4%	-66.1% (active)	-91% (active)	-2.51% (active)	-12.9% (active)	-40.7% (active)
CC[C@]12C=CCN3CC[C@@]4(c5ccc(OC)cc5N(C)[C@H]4[C@@](O)(C(=O)OC)[C@@H]1OC(=O)CCC(=O)O[C@H]1CC[C@H]4[C@@H]5CC[C@H]6CC(=O)CC[C@]6(C)[C@H]5CC[C@]14C)[C@@H]32	8.52% (active)	21.2%	24.8%	13.3%	21.2%	19.1%	12.3%	7.55% (active)	1.58% (active)	-10.4% (active)	0.329% (active)	25.7%	34.6%	36.6%	35.3%	28.6%	23.8%	43.4%	25.4%	8.78% (active)
O=C(N/N=C/C[C@@H]1[C@@H](/C=C/[C@@H](O)COc2cccc(Cl)c2)[C@H](O)C[C@@H]1O)c1ccncc1	102%	98.4%	102%	89.5%	73.2%	101%	97.9%	98%	83.7%	92.3%	94.5%	79.9%	97.4%	104%	77%	109%	105%	92.5%	102%	90.8%
CC(C)Cc1cc(CNC(=O)C2[C@H]3CN(C(=O)c4ccccc4)C[C@@H]23)nn1-c1ccccc1 (stereo not given in full)	83.8%	92.8%	99.1%	74.9%	73.2%	92.2%	96.6%	89.7%	80.6%	90.4%	84.7%	77.9%	97.9%	104%	76.8%	107%	100%	97.9%	93.8%	74.2%
O=C(Nc1ccc2ncnc(Nc3cccc(C(F)(F)F)c3)c2c1)c1cccs1	90.7%	32.5%	68.5%	51.1%	47.4%	47.4%	18.9%	37.2%	17.6%	33.8%	40.8%	49.9%	63.9%	33.1%	83.7%	32.7%	29.1%	103%	55.7%	32.3%
COc1ccc(-c2cc(-c3nnc(SCC(=O)Nc4ccc(/C(C)=N\O)cc4)n3-c3ccccc3)c3cc(OC)ccc3n2)cc1	86.9%	82.7%	86.8%	54.7%	87.8%	72.6%	78.1%	37.2%	29.9%	49.1%	66.7%	75.8%	102%	92.1%	79.9%	39.6%	77.4%	82.7%	71.3%	45.4%
C#C[C@@]1(O)[C@@H](CO)O[C@@H](n2cc(Br)c3c(N)ncnc32)[C@@H]1O	-24.9% (active)	-23.8% (active)	-1.98% (active)	-78.3% (active)	-0.297% (active)	-5.98% (active)	-78.9% (active)	3.84% (active)	-16.5% (active)	-1.01% (active)	0.406% (active)	-0.359% (active)	18.8%	5.79% (active)	-8.02% (active)	-22.5% (active)	-25.5% (active)	-5.73% (active)	1.19% (active)	-20.1% (active)
CCN(CC)CC#CCOC(=O)[C@]1(C)CCC[C@]2(C)[C@H]3C[C@H]4C(C(C)C)=C[C@]3(CC[C@H]21)[C@@H]1C(=O)CCC(=O)[C@@H]14	72.3%	55.9%	57.1%	50.9%	95.4%	72.5%	102%	20.5%	10.7%	10.2%	17.5%	39.6%	62.4%	36.4%	77.8%	64.2%	58.5%	69.3%	45.7%	35.5%
O=C1CC23OC4ON=C(Br)C4C2C(O)c2ccccc2N13 (stereo not given)	89.8%	92.1%	101%	63.4%	132%	94.3%	118%	111%	99.6%	107%	100%	104%	114%	120%	93.5%	88.8%	96.3%	98.4%	94.5%	100%
